# Values without a mark were called inactive.
# Key:
# Test in all cases: log2 ratio of Biotin-Ahx-Ub-VS probe labelling (fragment/DMSO); higher = less target engagement (more negative = stronger competition), active = hit call of the paper (q ≤ 0.05, log2 ratio ≤ -1)
# Settings in all cases: compound concentration: 200 uM; treatment time: 3 h
# USP19 = target: T1, USP19 (UniProt O94966)
# T1 sequence (whole entry): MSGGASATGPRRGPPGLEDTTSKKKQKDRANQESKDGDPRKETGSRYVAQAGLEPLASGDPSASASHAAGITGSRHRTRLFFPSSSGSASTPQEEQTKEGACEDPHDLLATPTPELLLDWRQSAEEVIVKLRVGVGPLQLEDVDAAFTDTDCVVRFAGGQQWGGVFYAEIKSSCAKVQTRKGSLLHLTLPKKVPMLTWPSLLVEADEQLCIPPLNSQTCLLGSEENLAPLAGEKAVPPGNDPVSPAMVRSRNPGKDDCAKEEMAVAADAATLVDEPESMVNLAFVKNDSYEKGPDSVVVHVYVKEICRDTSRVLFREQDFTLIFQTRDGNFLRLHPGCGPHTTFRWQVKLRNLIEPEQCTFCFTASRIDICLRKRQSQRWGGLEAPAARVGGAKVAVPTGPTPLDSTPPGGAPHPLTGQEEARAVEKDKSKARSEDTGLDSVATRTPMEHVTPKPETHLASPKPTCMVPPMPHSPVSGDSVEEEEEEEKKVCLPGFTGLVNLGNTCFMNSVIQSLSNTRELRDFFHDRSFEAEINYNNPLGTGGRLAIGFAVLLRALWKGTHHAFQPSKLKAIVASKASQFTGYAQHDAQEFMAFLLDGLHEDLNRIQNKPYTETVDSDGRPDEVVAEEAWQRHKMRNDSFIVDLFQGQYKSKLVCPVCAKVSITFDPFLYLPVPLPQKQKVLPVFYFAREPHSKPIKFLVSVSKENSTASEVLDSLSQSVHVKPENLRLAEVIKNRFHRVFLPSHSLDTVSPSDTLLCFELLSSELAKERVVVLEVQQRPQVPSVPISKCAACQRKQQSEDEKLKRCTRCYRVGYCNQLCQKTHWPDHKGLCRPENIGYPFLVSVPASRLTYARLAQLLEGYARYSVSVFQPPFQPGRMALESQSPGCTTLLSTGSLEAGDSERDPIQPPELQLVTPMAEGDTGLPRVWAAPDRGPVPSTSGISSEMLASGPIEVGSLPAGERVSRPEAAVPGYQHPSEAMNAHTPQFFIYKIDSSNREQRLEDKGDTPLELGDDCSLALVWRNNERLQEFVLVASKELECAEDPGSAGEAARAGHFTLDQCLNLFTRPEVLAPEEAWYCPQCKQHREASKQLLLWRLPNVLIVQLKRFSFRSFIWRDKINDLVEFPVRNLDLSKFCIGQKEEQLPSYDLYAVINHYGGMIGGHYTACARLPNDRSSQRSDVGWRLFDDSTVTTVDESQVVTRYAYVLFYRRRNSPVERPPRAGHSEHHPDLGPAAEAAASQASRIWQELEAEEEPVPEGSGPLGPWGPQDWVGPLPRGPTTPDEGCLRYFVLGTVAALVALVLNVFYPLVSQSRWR
# Procedure, shortened: (§1)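 Values give the average log2 ratio of fragment to vehicle, assessed by unpaired t-test on global-median-normalised Spectronaut label-free quantities. Proteins needed ≥2 unique peptides. HEK293T lysate (495 µg per sample) was treated in triplicate with fragment at 200 µM or vehicle for 3 h and then with Biotin-Ahx-Ub-VS at 0.5 µM final for 1 h. Labelled DUBs were NeutrAvidin-enriched, digested and run by diaPASEF LC-MS/MS.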
# USP22 = target: T2, USP22 (UniProt Q9UPT9)
# T2 sequence (whole entry): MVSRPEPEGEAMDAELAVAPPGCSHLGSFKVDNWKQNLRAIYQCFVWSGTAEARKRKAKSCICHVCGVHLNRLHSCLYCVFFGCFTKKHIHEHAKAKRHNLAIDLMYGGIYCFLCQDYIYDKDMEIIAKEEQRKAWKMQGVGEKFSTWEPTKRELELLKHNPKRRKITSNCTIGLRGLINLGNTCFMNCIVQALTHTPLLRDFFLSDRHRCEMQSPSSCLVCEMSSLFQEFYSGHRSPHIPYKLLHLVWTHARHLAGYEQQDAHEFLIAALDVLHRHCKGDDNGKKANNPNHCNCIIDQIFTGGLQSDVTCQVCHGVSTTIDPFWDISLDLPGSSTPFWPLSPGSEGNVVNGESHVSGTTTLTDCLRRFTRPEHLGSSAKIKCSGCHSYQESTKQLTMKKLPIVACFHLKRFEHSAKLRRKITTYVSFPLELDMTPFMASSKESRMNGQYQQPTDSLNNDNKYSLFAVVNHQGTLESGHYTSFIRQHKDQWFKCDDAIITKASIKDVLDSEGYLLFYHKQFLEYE
# Procedure, shortened: as §1
# USP24 = USP24 (UniProt Q9UPU5)
# Chain of USP24 (Q9UPU5 whole entry): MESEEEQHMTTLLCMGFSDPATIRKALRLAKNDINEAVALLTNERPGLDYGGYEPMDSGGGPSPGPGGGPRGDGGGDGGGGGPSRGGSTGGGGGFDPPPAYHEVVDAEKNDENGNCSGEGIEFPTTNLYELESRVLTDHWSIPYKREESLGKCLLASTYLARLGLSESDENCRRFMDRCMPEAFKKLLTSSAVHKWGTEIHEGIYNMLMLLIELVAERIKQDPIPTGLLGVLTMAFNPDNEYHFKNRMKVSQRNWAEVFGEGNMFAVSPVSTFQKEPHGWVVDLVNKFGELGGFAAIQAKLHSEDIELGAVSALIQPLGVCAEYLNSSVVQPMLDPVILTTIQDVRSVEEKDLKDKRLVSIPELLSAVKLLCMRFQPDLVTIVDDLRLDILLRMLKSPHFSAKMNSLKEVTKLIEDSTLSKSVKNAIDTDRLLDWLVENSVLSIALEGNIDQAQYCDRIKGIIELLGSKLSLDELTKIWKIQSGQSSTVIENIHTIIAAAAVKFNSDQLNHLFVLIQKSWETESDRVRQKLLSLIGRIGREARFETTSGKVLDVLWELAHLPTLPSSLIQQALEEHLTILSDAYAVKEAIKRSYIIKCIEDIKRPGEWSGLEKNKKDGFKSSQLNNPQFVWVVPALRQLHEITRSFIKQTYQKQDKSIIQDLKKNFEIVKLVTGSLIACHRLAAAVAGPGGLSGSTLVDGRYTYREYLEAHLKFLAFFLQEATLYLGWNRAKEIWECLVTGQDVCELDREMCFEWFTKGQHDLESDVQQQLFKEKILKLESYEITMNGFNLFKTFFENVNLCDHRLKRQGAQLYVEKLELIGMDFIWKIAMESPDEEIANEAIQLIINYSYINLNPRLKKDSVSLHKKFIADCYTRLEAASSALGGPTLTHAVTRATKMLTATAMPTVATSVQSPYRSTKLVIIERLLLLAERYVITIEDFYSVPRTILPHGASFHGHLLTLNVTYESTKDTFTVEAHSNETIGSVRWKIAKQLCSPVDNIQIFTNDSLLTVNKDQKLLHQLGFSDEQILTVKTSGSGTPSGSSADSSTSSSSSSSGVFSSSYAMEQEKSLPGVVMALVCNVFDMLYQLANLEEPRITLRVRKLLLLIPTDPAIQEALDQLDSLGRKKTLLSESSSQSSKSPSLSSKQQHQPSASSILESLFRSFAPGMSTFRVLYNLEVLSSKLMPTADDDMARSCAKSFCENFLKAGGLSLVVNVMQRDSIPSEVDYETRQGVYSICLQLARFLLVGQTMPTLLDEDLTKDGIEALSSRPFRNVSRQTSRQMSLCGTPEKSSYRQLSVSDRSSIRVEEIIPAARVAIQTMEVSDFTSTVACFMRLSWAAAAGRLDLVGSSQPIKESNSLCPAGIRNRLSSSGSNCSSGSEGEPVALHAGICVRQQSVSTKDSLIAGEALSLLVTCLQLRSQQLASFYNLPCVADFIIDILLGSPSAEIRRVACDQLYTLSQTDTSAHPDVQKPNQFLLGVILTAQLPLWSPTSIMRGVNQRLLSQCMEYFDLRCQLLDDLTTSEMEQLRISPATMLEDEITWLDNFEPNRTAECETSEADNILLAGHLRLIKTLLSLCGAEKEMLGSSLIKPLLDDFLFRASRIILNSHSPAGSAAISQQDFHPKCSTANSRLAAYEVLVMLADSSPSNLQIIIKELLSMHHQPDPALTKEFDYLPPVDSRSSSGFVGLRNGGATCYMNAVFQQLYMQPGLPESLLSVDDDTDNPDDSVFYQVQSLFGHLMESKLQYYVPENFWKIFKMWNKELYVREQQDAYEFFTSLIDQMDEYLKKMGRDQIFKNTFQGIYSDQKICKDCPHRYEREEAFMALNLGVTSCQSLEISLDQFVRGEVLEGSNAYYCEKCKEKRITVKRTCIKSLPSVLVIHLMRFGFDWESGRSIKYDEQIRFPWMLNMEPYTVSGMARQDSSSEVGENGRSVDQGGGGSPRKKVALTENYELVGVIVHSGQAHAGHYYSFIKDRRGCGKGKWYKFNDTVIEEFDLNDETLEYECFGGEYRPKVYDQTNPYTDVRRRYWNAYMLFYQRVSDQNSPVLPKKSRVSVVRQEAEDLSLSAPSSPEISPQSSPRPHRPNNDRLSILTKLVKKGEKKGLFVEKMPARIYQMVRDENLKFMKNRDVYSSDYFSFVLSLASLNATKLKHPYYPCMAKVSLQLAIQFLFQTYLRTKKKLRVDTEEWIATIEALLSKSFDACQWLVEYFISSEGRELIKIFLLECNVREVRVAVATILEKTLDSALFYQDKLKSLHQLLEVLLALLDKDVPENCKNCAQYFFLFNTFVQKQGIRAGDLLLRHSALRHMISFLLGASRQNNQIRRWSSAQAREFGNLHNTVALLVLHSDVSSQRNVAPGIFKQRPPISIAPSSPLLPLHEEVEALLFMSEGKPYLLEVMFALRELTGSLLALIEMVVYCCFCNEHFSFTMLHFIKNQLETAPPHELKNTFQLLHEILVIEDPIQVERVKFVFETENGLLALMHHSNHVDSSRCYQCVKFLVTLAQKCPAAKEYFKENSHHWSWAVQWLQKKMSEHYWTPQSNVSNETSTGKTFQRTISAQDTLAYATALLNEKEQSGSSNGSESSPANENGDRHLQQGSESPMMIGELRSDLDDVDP
# Procedure, shortened: as §1
# USP25 = target: T3, USP25 (UniProt Q9UHP3)
# T3 sequence (whole entry): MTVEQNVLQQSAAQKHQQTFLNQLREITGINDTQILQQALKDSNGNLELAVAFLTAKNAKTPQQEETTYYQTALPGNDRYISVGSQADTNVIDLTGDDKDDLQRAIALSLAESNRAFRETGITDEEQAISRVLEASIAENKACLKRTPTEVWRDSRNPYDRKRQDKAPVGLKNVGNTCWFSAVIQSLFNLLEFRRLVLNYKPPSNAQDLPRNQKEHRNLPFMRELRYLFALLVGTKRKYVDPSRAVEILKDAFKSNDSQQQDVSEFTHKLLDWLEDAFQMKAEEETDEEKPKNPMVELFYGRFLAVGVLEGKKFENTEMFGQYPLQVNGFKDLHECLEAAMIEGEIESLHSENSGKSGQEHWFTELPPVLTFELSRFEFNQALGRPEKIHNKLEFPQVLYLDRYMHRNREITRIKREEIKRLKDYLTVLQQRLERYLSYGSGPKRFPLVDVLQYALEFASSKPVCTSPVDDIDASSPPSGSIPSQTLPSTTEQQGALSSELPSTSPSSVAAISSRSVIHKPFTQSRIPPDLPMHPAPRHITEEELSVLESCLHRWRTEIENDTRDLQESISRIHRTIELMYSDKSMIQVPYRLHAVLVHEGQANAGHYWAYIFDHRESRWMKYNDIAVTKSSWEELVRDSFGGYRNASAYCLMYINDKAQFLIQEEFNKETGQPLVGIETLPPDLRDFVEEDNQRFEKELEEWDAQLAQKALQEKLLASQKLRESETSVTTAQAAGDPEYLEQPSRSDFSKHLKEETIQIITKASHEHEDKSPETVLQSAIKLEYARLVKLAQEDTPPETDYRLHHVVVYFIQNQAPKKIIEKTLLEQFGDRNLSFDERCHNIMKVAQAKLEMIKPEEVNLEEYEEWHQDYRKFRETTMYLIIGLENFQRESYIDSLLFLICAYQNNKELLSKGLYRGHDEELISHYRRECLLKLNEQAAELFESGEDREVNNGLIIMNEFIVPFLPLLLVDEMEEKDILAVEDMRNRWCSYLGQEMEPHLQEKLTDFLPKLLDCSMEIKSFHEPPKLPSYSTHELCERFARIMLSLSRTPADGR
# Procedure, shortened: as §1
# USP28 = target: T4, USP28 (UniProt Q96RU2)
# T4 sequence (whole entry): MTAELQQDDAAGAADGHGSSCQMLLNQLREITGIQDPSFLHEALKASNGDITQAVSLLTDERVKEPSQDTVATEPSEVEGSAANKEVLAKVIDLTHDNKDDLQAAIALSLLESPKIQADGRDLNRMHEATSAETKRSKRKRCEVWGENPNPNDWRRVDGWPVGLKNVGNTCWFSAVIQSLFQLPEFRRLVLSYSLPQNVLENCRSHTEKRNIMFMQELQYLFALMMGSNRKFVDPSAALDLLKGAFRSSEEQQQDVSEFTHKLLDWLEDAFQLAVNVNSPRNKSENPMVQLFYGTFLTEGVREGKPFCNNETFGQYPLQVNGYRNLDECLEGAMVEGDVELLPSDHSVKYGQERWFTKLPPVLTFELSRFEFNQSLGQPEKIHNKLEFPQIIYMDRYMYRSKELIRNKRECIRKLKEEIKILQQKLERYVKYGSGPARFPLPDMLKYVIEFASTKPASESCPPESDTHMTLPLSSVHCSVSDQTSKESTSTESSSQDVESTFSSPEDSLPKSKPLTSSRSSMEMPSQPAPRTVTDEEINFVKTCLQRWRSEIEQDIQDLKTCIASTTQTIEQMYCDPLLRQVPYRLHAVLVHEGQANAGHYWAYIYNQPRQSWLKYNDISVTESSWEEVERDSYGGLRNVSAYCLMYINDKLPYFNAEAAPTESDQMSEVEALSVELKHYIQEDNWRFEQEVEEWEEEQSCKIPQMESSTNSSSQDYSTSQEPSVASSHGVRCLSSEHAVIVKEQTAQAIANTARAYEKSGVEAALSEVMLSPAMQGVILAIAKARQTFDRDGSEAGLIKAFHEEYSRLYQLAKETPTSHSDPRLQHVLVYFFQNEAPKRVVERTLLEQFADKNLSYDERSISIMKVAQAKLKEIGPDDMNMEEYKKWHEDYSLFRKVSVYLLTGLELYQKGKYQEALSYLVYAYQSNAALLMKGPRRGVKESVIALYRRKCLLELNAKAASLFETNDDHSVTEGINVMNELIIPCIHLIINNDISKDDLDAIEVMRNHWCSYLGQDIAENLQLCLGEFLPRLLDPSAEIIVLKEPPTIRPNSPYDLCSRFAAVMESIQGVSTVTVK
# Procedure, shortened: as §1
compound,measurement,setting,value
CN1C(=O)c2ccc(NC(=O)CCl)cc2C1=O,log2 ratio of Biotin-Ahx-Ub-VS probe labelling,USP19,-0.358
same,log2 ratio of Biotin-Ahx-Ub-VS probe labelling,USP22,0.0519
same,log2 ratio of Biotin-Ahx-Ub-VS probe labelling,USP24,-0.467
same,log2 ratio of Biotin-Ahx-Ub-VS probe labelling,USP25,-1.54 (active)
same,log2 ratio of Biotin-Ahx-Ub-VS probe labelling,USP28,-1.5 (active)
